Compound activity deposited in PubChem BioAssay by National Center for Advancing Translational Sciences (NCATS).
KB-V1 cytotox: qHTS assay for MDR1-selective chemotherapeutics: Primary screen using the drug-selected MDR subline cells KB-V1. KB-V1 MDR cells viability, CellTiter-Glo, 72 h. Potency, µM (series often up to 46.1 µM), usual class: cytotoxic. 400,000 tested, 3.4% active; further: on the % scale 0 is the no-effect control and ±100 the full control effect; nearly all actives have a fitted effect of over 60% in size
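Following 72 h at 37 degrees C with compound, KB-V1 cell viability was read by CellTiter-Glo luminescence, medium being phenol-red-free DMEM plus 10% FBS; concentration-response parameters came from normalized, curve-fitted qHTS data.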
ATXN2 expr inh: Primary qHTS for Inhibitors of ATXN expression. HEK-293 ATXN2-luciferase reporter, luminescence, 24 h. Potency, µM (highest dose often 57 µM), without a hit: at the highest dose activity change, negative = inhibition, actives largely listed as inhibitors. 360,000 tested, 0.72% active; further: on the % scale 0 is the no-effect control and ±100 the full control effect; nearly all actives have a fitted effect of over 55% in size
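qHTS (up to 57 uM final) was run with 24 h compound exposure of reporter cells at 37 °C. Each well was multiplexed: SteadyGlo luminescence measured ATXN2-luciferase expression after a fluorogenic Gly-Phe-AFC viability readout (25 uM final).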
ATXN viability: Viability Counterscreen for Primary qHTS for Inhibitors of ATXN expression; S2 cells (HEK-293 line with an ATXN2-luciferase reporter) viability, CellTiter-Fluor protease fluorescence, 24 h; Potency, µM (highest dose often 56.7 µM), most hits filed as cytotoxic; 400,000 tested, 0.49% active; AID 651635, 2014; further: nearly all actives have a fitted effect of over 40% in size
TGFb SMAD3 inh: qHTS for Inhibitors of TGF-b. HepG2 CAGA-GFP TGF-b/SMAD3 reporter, GFP fluorescence, 18 h; TGF-beta stimulated, 500 pg/mL final. Potency, µM (series often up to 46.1 µM), inactives show top-dose activity, negative = inhibition, hits mostly inhibitors. 410,000 tested, 1.2% active; further: on the % scale 0 is the no-effect control and ±100 the full control effect; nearly all actives have a fitted effect of over 65% in size
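HEPG2 CAGA-GFP reporter cells (1000/well, DMEM with 1% FBS) received compounds, then recombinant TGF-beta at 500 pg/mL final for 18 hours at 37 degrees C. Per-cell GFP summed per well was normalised to unstimulated and stimulated DMSO controls before curve fitting.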
HepG2 viability: qHTS for Inhibitors of TGF-b: Cytotox Counterscreen. HepG2 CAGA-GFP viability, ATP luminescence, 18 h. Potency, µM (series often up to 46.1 µM), without a hit: top-dose activity change, negative = cytotoxicity, most hits filed as cytotoxic. 410,000 tested, 0.76% active
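CellTiter-Glo luminescence gave cytotoxicity after 18 hours at 37 degrees C. The cells were HepG2 CAGA-GFP in 1% FBS DMEM, stimulated with 500 pg/mL TGF-beta after compound addition. %Activity was normalised to no-cell wells (complete cell-killing) and DMSO (no toxicity), and curves were fitted and classified.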
KB-3-1 cytotox: qHTS assay for MDR1-selective chemotherapeutics: Primary screen using the parental adenocarcinoma cell KB-3-1; Potency, µM (top dose mostly 46.1 µM), hits mostly cytotoxic; 400,000 tested, 1.4% active; AID 1347075, 2019; KB-3-1 viability, CellTiter-Glo ATP luminescence, 72 h; further: on the % scale 0 is the no-effect control and ±100 the full control effect; nearly all actives have a fitted effect of over 60% in size
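KB-3-1 cells, DMEM (no phenol red) + 10% FBS; compound by pin transfer, 72 h, 37 °C. Readout: CellTiter-Glo luminescence after 10 min. Data normalized, curve-fitted.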
Starred values were filed as active, the others as inactive; i = inactive; ? = inconclusive; . = no result given; ! = not confirmed by another sample. This is a sample that favours compounds with a hit; in the whole collection about 5.9% have one here. The call rests on the fitted dose curve; in most records, active means well fitted curve in the direction sought with a large enough effect; inconclusive means small, poorly fitted or top-dose-only effect, or another doubt; inactive means no such curve, though single readings can be large; an effect the other way counts as inactive or inconclusive. Potency means the concentration at half of the fitted maximal effect.

SMILES | KB-V1 cytotox | ATXN2 expr inh | ATXN viability | TGFb SMAD3 inh | HepG2 viability | KB-3-1 cytotox
Cc1ccccc1CN1C(=O)c2ccccc2S1(=O)=O | i | 8% | i | -1% | -25% | i
COc1ccc(CCN2CCN(CCCc3ccccc3)CC2)cc1OC | . | -20% | . | . | . | .
Cc1ccc(S(=O)(=O)n2cccc2/C=C/[N+](=O)[O-])cc1 | ? | . | ? | 14µM* | 13µM* | ?
CCn1c(SC/C=C/c2ccccc2)nnc1-c1cccs1 | 13µM* | -8% | i | 3% | -14% | i
CCc1ccc(NC(=O)c2ccccc2NC(=O)C2CCCO2)cc1 (stereo not given) | 6.5µM* | 66% | i | 1% | -16% | i
Cc1cc(C)nc(Nc2nc(C(N)Cc3ccc(F)cc3)cs2)n1 (stereo not given) | ? | -24% | ? | ? | 13µM* | ?
N#Cc1nc(-c2ccc(COc3ccc(Cl)cc3)o2)oc1N1CCCCC1 | i | -16% | i | -17% | -2% | i
CCC(C)N(CC(=O)Nc1cccc(C)c1C)C(=O)CCl (stereo not given) | ? | 3µM* | . | 22µM* | -49% | ?
Cc1ccc(C(=O)Nc2ccc3c(c2)OCCO3)cc1 | ? | 13µM* | i | 17% | -26% | i
CC12CCC=CC1C(c1ccc(F)c(Br)c1)N(Cc1ccccc1)C2=O (stereo not given) | . | . | . | ? | -23% | .
CC(=O)Nc1ccc(S(=O)(=O)Nc2c(C)nn(-c3ccccc3)c2C)cc1 | i | -18% | ? | 2% | 11% | i
CCOc1ccc(-n2c(-c3ccc(OC)cc3)c[n+]3c2CCCCC3)cc1 | i | . | i | ? | -2% | 2.1µM*
Cc1ccc(SCCNC(=O)CN(c2cccc(C)c2C)S(C)(=O)=O)cc1 | i | -9% | i | 2% | -7% | i
CCOC(=O)c1[nH]c(C)c(CCC(=O)NCc2ccc(OCC)cc2)c1C | i | 6% | i | 10% | -1% | i
COCC(C)n1c(C)cc(C(=O)COC(=O)c2cccn2C)c1C (stereo not given) | i | 18µM* | i | -12% | -5% | i
CCN1CCN(C(=O)/C=C/c2ccc(C(C)C)cc2)CC1 | i | 14% | i | 11% | -2% | i
O=C(CSc1ccc(-c2cccnc2)nn1)Nc1ccc(F)c(F)c1 | 9.2µM* | -16% | ? | -2% | -12% | i
COc1ccccc1N(CC(=O)NC(C)(C)C)C(=O)Cn1nnc(-c2ccc(C)o2)n1 | 2.3µM* | -7% | i | -1% | 6% | i
O=C1OC2(c3ccc(O)cc3Oc3cc(O)ccc32)c2ccccc21 | . | 0% | ? | . | . | .
COc1ccc2nc(N3CCCCC3)c(C#N)cc2c1 | ? | 129% | . | 0% | -22% | i
Cc1ccc(NC(=O)CSc2nnc3ccc4ccccc4n23)cc1 | i | -3% | i | -4% | 9% | i
COc1ccccc1CNc1nc2ccc(C)cc2n2nnnc12 | . | . | . | 20% | -15% | .
CCOC(=O)c1c(-c2ccc(Cl)cc2)csc1NC(=O)CNCc1ccco1 | i | . | . | ? | -42% | i
COc1ccc(N2CCN(C(=O)Cc3ccc(S(=O)(=O)N4CCOCC4)s3)CC2)cc1 | ? | -15% | i | 9% | -8% | i
COc1ccc(NS(=O)(=O)c2ccc(N3CCOCC3)c(NC(=O)C(C)C)c2)cc1 | 18µM* | -22% | i | 18% | 2% | ?
SMILES | KB-V1 cytotox | ATXN2 expr inh | ATXN viability | TGFb SMAD3 inh | HepG2 viability | KB-3-1 cytotox
CCC(Cn1nnc2ccccc2c1=O)NC(=O)Nc1ccc(C)c(C)c1 (stereo not given) | . | . | . | -15% | -6% | .
CCc1ccc(C(=O)c2cn(CC(=O)Nc3ccc(OC)c(Cl)c3)c3nc(C)ccc3c2=O)cc1 | ? | 2% | i | -7% | -28% | i
COc1cc(C(=O)Nc2ccc(-c3nnc(-c4ccco4)o3)cc2)cc(OC)c1OC | ? | -3% | i | 0% | 4% | i
Cc1c(C(=O)N2CCCCC2)oc2ccc(S(=O)(=O)N3CC(C)CC(C)C3)cc12 (stereo not given) | ? | ? | i | 11µM* | -31% | i
CCOC(=O)c1c(NC(=O)c2ccc(S(=O)(=O)N(CCOC)CCOC)cc2)sc2c1CC(C)(C)NC2(C)C | . | . | . | 11µM* | -61% | .
Oc1ccccc1C1C=C(c2ccc3c(c2)OCO3)NC(c2cccc(Br)c2)N1 (stereo not given) | . | . | . | ? | -93% | .
Cn1cc(C(=O)[C@@H]2CCc3nc[nH]c3C2)c2ccccc21 | . | -9% | i | . | . | .
Cc1ccccc1OCCNc1cc(N2CCN(CCO)CC2)ccc1[N+](=O)[O-] | ? | -20% | ? | -9% | -35% | i
Cc1cc(NC2CCCCC2)nc(NCc2ccccc2)n1 | i | ? | ? | 14µM* | -112% | ?
CCOc1ccc(C(=O)CC(=O)C(=O)NCCc2ccc(OC)c(OC)c2)cc1 | 7.3µM* | 4% | i | -14% | 22% | i
O=c1c2ccccc2sn1-c1ccc(Cl)cc1Cl | 15µM* | ? | . | ? | -58% | ?
O=C(CN1CCN(c2ncccn2)CC1)Nc1ccccc1-n1cccc1 | 12µM* | -7% | i | -15% | -16% | i
CC(NC(=O)c1ccco1)c1nnc2n1CCN(Cc1ccc(N3CCCC3)cc1)CC2 (stereo not given) | . | . | i | . | . | .
O=C(NCc1cccs1)c1ccc(CSc2nc3ccncc3n2Cc2ccccc2F)cc1 | i | 12% | i | 8.9µM* | -30% | i
CCCn1c(=S)[nH]c2cc(C(=O)N3CCc4ccccc43)ccc2c1=O | 2.3µM* | -8% | i | 1% | -21% | ?
